High-throughput results: PubChem BioAssay, National Center for Advancing Translational Sciences (NCATS)
ELG1 genotox – inducers of genotoxicity in HEK293T ELG1-luciferase cells | HEK293T ELG1-luciferase reporter, luminescence, 16 h | Potency, µM (doses to about 46 µM), without a hit: top-dose activity change, positive = activation, most hits filed as activators | 1.3% of 330,000 active | AID 504466; also: % of control where 0% means no effect; nearly all actives have a fitted effect of over 60% in size
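Cells (2,000/well) expressing the ELG1-luciferase fusion are dosed by pin tool and kept 16 hr at 37 °C, 5% CO2. Signal comes from ONE-Glo luciferase reagent after 30 min at room temperature.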
FLuc counter – counter-screen for miR-21 project: firefly luciferase inhibitors or activators; purified FLuc, Km substrates, luminescence inhibition; Potency, µM (highest dose often 57.5 µM), inactives show at the highest dose activity change, negative = inhibition, most hits filed as inhibitors; 6.9% of 360,000 active;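 also: plate controls were vehicle for no effect and reference inhibitor for full effect; nearly all actives have a fitted effect of over 55% in size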
Target sequence (P08659 whole entry, looked up): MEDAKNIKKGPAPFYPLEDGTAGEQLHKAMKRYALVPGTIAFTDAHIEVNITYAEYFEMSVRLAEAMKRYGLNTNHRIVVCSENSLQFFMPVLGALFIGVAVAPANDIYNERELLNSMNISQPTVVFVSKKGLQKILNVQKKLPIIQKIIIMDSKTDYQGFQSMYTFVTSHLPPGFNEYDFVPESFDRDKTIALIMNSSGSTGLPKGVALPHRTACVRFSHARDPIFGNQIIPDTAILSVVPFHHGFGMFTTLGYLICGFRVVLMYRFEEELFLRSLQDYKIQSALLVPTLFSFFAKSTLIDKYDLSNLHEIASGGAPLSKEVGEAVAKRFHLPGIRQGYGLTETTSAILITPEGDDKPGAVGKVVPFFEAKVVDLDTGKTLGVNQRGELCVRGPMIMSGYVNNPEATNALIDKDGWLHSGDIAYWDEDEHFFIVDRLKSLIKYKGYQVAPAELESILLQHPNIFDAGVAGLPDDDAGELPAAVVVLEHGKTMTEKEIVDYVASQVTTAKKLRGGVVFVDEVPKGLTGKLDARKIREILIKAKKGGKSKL
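Biochemical qHTS of compounds, final roughly 60 µM downward over six points, against 10 nM purified firefly luciferase using Km concentrations of substrates (10 uM D-luciferin, 10 uM ATP) in Tris acetate pH 7.5 buffer; luminescence output.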
Rab9 promoter act – activates the Rab9 promoter. Huh7 Rab9 promoter-luciferase reporter, luminescence, 24 h. Potency, µM (top dose mostly 9.22 µM), for the others: top-dose activation, negative = inhibition, hits mostly activators. 2.8% of 320,000 active; also: % of control where 0% means no effect; nearly all actives have a fitted effect of over 60% in size
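Huh7 cells stably carrying a Rab9 promoter-luciferase reporter, 1500 cells per well in OP-MEM I with 10% FBS, treated with compound 24 hours at 37C. Luciferase activity read by luminescence after 10 minutes with Amplite reagent.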
SMN2 splice enh – enhancers of SMN2 splice variant expression; HEK293 SMN2-luciferase splicing reporter, luminescence, 30-36 h; 2.8% of 210,000 active; Potency, µM (doses to about 46.1 µM), inactives show at the top dose activity change, positive = activation, most hits filed as activators; also: % of control where 0% means no effect; nearly all actives have a fitted effect of over 55% in size
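qHTS luciferase splicing reporter: luminescence rises when SMN2 exon 7 is included in transfected HEK293 cells. Compound exposure lasted 30-36 h at 37C, with 4.5 mM final sodium butyrate as control, followed by a ONE-Glo read.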
NPC1 promoter act – activators of NPC1 promoter; Potency, µM (highest dose often 9.22 µM), inactives show at the top dose activation, actives largely listed as activators; 2.4% of 320,000 active; Huh7 NPC1 promoter luciferase reporter, 24 h; also: % of control where 0% means no effect; nearly all actives have a fitted effect of over 60% in size
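Huh7 cells stably carrying NPC1 promoter–luciferase, plated in Opti-MEM with 10% FBS for 2 h, were exposed to compound in DMSO for 24 h at 37 °C; luciferase reagent was added for 10 min and luminescence read.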
The depositor's hits bear a star; u = inconclusive; x = not tested or not shown; [ ] = remark or other dose. This is a sample that favours compounds with a hit; in the whole collection about 7.4% have one here. Calls follow the shape of the dose curve; as a rule, active = well fitted curve in the direction sought with a large enough effect; inconclusive = small, poorly fitted or top-dose-only effect, or another doubt; inactive = no such curve, though single readings can be large; an effect the other way counts as inactive or inconclusive. Potency is read from the fitted curve at half-maximal effect.

SMILES	ELG1 genotox	FLuc counter	Rab9 promoter act	SMN2 splice enh	NPC1 promoter act
N#C/C(=C\c1ccccc1O)C(=O)Nc1cccnc1	u	3µM*	1.6µM*	x	2.8µM*
Cc1cc(C)c(C)c(OCC(=O)Nc2ccc(S(=O)(=O)Nc3nc(C)cc(C)n3)cc2)c1	x	u	x	-12%	x
C/C(=C\C[Si](C)(C)C)CC[C@H](O)C1=CCCCC1=O	x	x	x	-7%	x
COc1ccc(-c2cc3ccc(OCC(=O)NCC4CCC(C(=O)O)CC4)cc3oc2=O)cc1 (stereo not drawn)	u	0.95µM*	4.5µM*	x	3.2µM*
O=C(c1cc2cc(Cl)ccc2oc1=O)N1CCOCC1	1%	0%	0%	11%	-3%
CCOC(=O)c1c(NC(=O)c2cc(-c3ccccc3OC)on2)sc(C)c1C	x	-17%	x	-7%	x
COc1cccc(-c2csc(NC(C)=O)n2)c1	10µM*	15µM*	4µM*	28µM*	4µM*
CNC(=O)Nc1ccccc1C(=O)NCc1ccccc1	2%	0%	0%	-9%	1%
CC(=O)c1ccc(N2CCN(S(=O)(=O)c3cc(-c4onc(C)c4C)ccc3C)CC2)cc1	x	2%	x	x	x
O=C(Cn1c(=O)n2nc(-c3ccccc3)nc2c2ccccc21)Nc1ccccc1C(F)(F)F	x	2%	x	-7%	x
Cc1ccc(CNC(=O)C2CCN(S(=O)(=O)c3cn(C)cn3)CC2)cc1	x	-4%	x	x	x
CC1=NN(C(N)=S)C(=O)C1N=Nc1ccc(O)cc1 (stereo not drawn)	9%	27µM*	2%	x	-11%
N#Cc1cc2c(nc1SCC(N)=O)CCCCC2	u	-14%	3.2µM*	25µM*	4µM*
Cc1cccc(C(=O)Nc2cccc(OCc3cc(=O)n4cccc(C)c4n3)c2)c1	x	4%	x	x	x
O=C(Nc1ccccc1)C(=O)c1c[nH]c2ccccc12	0.92µM*	1.7µM*	1.8µM*	x	3.5µM*
O=C(NC(Cc1ccccc1)C(=O)O)/C(=C/c1cccc([N+](=O)[O-])c1)NC(=O)c1ccco1 (stereo not drawn)	-1%	1%	-1%	x	0%
CCOc1ccc2nc(-c3ccccc3)[nH]c2c1	u	1.1µM*	u	14µM*	0.79µM*
COc1ccc(-n2nc(C(=O)NCC(=O)N3CCC(C)CC3)c3ccccc3c2=O)c(OC)c1	u	1.5µM*	u	x	u
S=c1[nH]c(-c2ccccc2)cn1/N=C/c1cccc2ccccc12	-2%	u	1%	-2%	0%
CC(O)C(=O)N/N=C/c1cccc2ccccc12 (stereo not drawn)	-1%	-15%	-2%	43%	-3%
O=C(Nc1ccon1)c1cc2c(s1)CCCCCC2	4.5µM*	6µM*	3.5µM*	13µM*	3.2µM*
CC(=O)CSc1nc2ccc(Nc3nc(N4CCOCC4)nc(N4CCOCC4)n3)cc2s1	-8%	0%	-7%	25µM*	0%
Cc1nn2c(C)c(C(=O)N3CCN(c4ccc(Cl)cc4)CC3)cnc2c1-c1ccc(F)cc1	x	-10%	x	x	x
Cc1ccc(CNC(=O)CCCn2c(=O)c3ccccc3n(CC(=O)Nc3ccc(C)cc3)c2=O)cc1	x	0%	x	0%	x
Cc1nc2ccccc2c(=O)n1/N=C/c1c(O)ccc2ccccc12	11%	0%	-2%	x	-1%
SMILES	ELG1 genotox	FLuc counter	Rab9 promoter act	SMN2 splice enh	NPC1 promoter act
O=C(N/N=C/c1ccc(N2CCOCC2)cc1)c1ccccn1	u	6.7µM*	2.2µM*	x	2.5µM*
COc1ccc(-c2nc(SCC(=O)N(CC(C)C)c3c(N)n(Cc4ccccc4)c(=O)[nH]c3=O)n[nH]2)cc1	-2%	1.9µM*	-1%	x	9%
N#Cc1cc2c(nc1SCC(=O)Nc1sc3c(c1C#N)CCC3)CCCCCC2	0%	-1%	3%	-26%	1%
CCN(CC)c1ccc(C(=O)N2CCC(c3c[nH]c4ccccc34)(c3c[nH]c4ccccc34)CC2)cc1	x	3%	x	-7%	x
CSc1ccc(CNC(=O)C2CCN(c3nnc(-n4cccc4CNc4ccc(C)cc4)s3)CC2)cc1	x	u	x	-47%	x
CCOc1nc(C)ccc1-c1noc(-c2ccccc2OC)n1	2%	24µM*	7%	-8%	9%
COc1cc(OC)c(C(=O)NCc2nc(-c3ccccc3)no2)cc1OC	x	-6%	x	-17%	x
Nc1nc(SCC(=O)c2ccc(Br)cc2)c2[nH]cnc2n1	x	x	x	-13%[9.22 µM]	x
c1ccc(-c2cc(N3CCCCC3)ncn2)cc1	15µM*	11µM*	2.8µM*	10µM*	u
c1ccc(CSc2ccc(-c3cccs3)nn2)cc1	u	1.9µM*	2.8µM*	16µM*	3.2µM*
CCCN(C(=O)CSc1n[nH]c(-c2ccc(OC)cc2)n1)c1c(N)n(Cc2ccccc2)c(=O)[nH]c1=O	3%	11µM*	-4%	x	-2%
COc1ccccc1N(C)S(=O)(=O)c1ccc(Cl)c(C(=O)NNC(=O)c2ccccc2O)c1	-7%	17µM*	-2%	x	11%
CCOc1cc(C(=O)Nc2ccc(S(=O)(=O)Nc3onc(C)c3C)cc2)cc(OCC)c1OCC	-4%	x	x	x	x
S=C(Nc1ccccc1)N1N=CCC1c1ccccc1 (stereo not drawn)	u	17µM*	30%	-8%	22%
CCCCCCCCCCCCCCCCCC(=O)OC(CC(=O)O)C[N+](C)(C)C (stereo not drawn)	x	x	-9%[46.1 µM]	-12%	2%[46.1 µM]
COc1cccc(NC(=O)CSc2nnc(NC(=O)c3ccco3)s2)c1	17%	24µM*	17%	x	14%
COc1ccc(NC(=O)c2cc3cccc(OC)c3oc2=Nc2ccc(C(=O)O)cc2)cc1OC	6%	-1%	-7%	10%	-5%
Cc1ccc(-n2ncc3c(N4CCN(C)CC4)ncnc32)cc1Cl	x	5.4µM*	x	x	x
C/C(=N\NC(=O)c1nnn(-c2nonc2N)c1C(C)C)c1ccncc1	-5%	0%	-13%	x	16%
CCOCC(=O)Nc1nc2ccc(S(C)(=O)=O)cc2s1	7%	u	16%	u	2%
O=C(NCCc1ccccc1)c1n[nH]c2ccccc12	u	11µM*	3.5µM*	11µM*	2.5µM*
Cc1ccn2c(Nc3ccc4c(c3)OCO4)c(-c3ccc(C)o3)nc2c1	x	24µM*	x	1%	x
CCCOc1ccc(/C=N/NC(=O)c2nnn(-c3nonc3N)c2-c2cccs2)cc1OC	-9%	11µM*	-2%	x	15%
Clc1ccc(-c2nc3cnccn3c2Nc2ccc3c(c2)OCO3)cc1	-5%	u	1%	1%	-6%
COCCn1c(C)cc(C(=O)COC(=O)c2ccc3c(c2)NC(=O)CS3)c1C	1%	13µM*	1%	7%	0%
Cc1cccc(OCCn2c(=O)sc3ccccc32)c1	u	11µM*	2.8µM*	13µM*	u
CCCCCN=Cc1c(C)[nH]n(-c2nc3ccccc3s2)c1=O	2.9µM*	4.8µM*	u	11%	u
